Values joined by “and” are separate entries in the source; they are usually repeats but may differ in a detail not shown here. Equal entries are not always repeated. Records with an inconclusive call do not appear. Active and inactive are the calls of the source. Unless noted, calls follow the shape of the dose curve; as a rule, active = well fitted curve in the direction sought with a large enough effect; inconclusive = small, poorly fitted or top-dose-only effect, or another doubt; inactive = no such curve, though single readings can be large; an effect the other way counts as inactive or inconclusive.

Assay [1] can be described thus: Primary qHTS for inhibitors of nuclear receptor binding SET domain protein 2 (NSD2) in an RCH-ACV wild type WT cells (2C) (AID 1645877). Also: potency is read from the fitted curve at half-maximal effect; nearly all actives have a fitted effect of over 70% in size.
Assay [2] deals with Luciferin 4-monooxygenase (Photinus pyralis) (UniProt P08659). Description: Biochemical firefly luciferase enzyme assay for NPC (AID 624030).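 Also: purified P. pyralis luciferase at 10 nM with luciferin and ATP substrate; series mostly up to about 59 µM; 0% = DMSO and -100% = full luciferase inhibition by PTC124 control; nearly all actives have a fitted effect of over 70% in size.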 In outline:
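Purified P. pyralis luciferase at 10 nM in 50 mM Tris Acetate (final), luminescence read within 5 minutes of enzyme addition to compounds. Activity normalised to PTC124 versus DMSO; concentration-response curves classed by r2, magnitude and activity.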

Assay [3] addresses Peroxisome proliferator-activated receptor gamma (Homo sapiens) (UniProt P37231). In words: qHTS assay for small molecule agonists of peroxisome proliferator-activated receptor gamma signaling (AID 588536; active = well fitted curve in the direction sought with a large enough effect in the signal ratio, with a control signal flat, not every such curve was filed as active; the % refers to the signal ratio;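 also: 0% = DMSO basal wells and 100% = rosiglitazone at 2 µM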). The gist of the method: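 This is an agonist-mode beta-lactamase reporter assay in HEK293 PPAR-gamma-UAS-bla cells with 1% charcoal/dextran FBS. Compound titrations ran 16 h at 37 C before CCF4 detection. EC50 and efficacy are Hill fits scaled to 2 uM rosiglitazone (100%) and DMSO basal.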

For assay [4] the target is unchanged. Description: qHTS assay for small molecule antagonists of peroxisome proliferator-activated receptor gamma signaling (AID 588537; active = well fitted inhibition curve with a large enough effect in the signal ratio, with a control signal flat, not every such curve was filed as active; the % refers to the signal ratio;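 also: reporter cells co-stimulated with 50 nM rosiglitazone agonist during compound treatment; % of control where 0% means no effect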). In outline:
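Read-out: CCF4 fluorescence (ex 405, em 460/530 nm) after 2 h at RT. Cells were HEK293 carrying a UAS-bla reporter and treated 16 h at 37 C with compound plus rosiglitazone (50 nM final). Normalized to rosiglitazone and DMSO.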

Assay [5] concerns the target Thyroid hormone receptor beta (Homo sapiens) (UniProt P10828). Description: qHTS assay for small molecule agonists of thyroid hormone receptor beta signaling (AID 588545; calls by dose curve;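 also: 0% = DMSO only and 100% = 10 nM T3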). The gist of the method:
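Stimulation of a TR-driven beta-lactamase reporter was quantified in GripTite HEK 293 cells. Compound series ran for 18 hrs; curves were normalized to T3 and DMSO controls and fitted to yield EC50.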

Assay [6] is described as follows: qHTS assay for small molecule antagonists of retinoid X receptor alpha signaling (AID 588546; active = well fitted inhibition curve with a large enough effect in the signal ratio, with a control signal flat, not every such curve was filed as active; the % refers to the signal ratio;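 also: cells stimulated with 9-cis-retinoic acid as agonist; % is scaled to controls: 0 for no effect and ±100 for the full control effect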). Conditions: HEK293T RXRa-UAS-bla, beta-lactamase ratio, antagonist mode; measured here: W530 green channel, cytotoxicity proxy. In outline: (§1)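 Beta-lactamase reporter inhibition, read as CCF4 fluorescence ratio (ex 405, em 460/530 nm) after 2 h at RT. HEK293T UAS-bla cells, 2500/well, were stimulated with 9-cis-RA at 500 or 100 nM final alongside test compound for 18 h at 37 C.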

The target of assay [7] is Retinoic acid receptor RXR-alpha (Homo sapiens) (UniProt P19793). The assay is described as above. Conditions: HEK293T RXRa-UAS-bla, beta-lactamase ratio, antagonist mode. In outline: as §1
A short description of assay [8]: qHTS assay for small molecule activators of the p53 signaling pathway (AID 651743; active = well fitted activation curve with a large enough effect in the signal ratio, not every such curve was filed as active; the % refers to the signal ratio; also: series mostly up to about 92 µM; % of control where 0% means no effect). Conditions: HCT-116 p53RE-bla, beta-lactamase FRET ratio, 16 h; stronger effect = higher value. The gist of the method:
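Reporter: beta-lactamase driven by p53 response elements, stably integrated in HCT-116 cells. Cells seeded at 4,000/well, 5 h preincubation, compound (DMSO) 16 h at 37 C; B/G FRET substrate 2 h RT; fluorescence intensity read.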

Assay [9] is described as follows: qHTS assay for environmental chemicals that activate the Aryl hydrocarbon Receptor (AhR) signaling pathway (AID 651777). Also: % of control where 0% means no effect; nearly all actives have a fitted effect of over 15% in size. The settings on record: 1A2-DRE human hepatoma cells, luciferase, 24 h; stronger effect = higher value. In outline:
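Measured luciferase activity, read 30 min after One-Glo addition at room temperature, from human hepatoma cells bearing a dioxin response element–CYP1A2 promoter reporter and exposed to compound for 24 hr at 37 C.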

In assay [10] the target is Peroxisome proliferator-activated receptor alpha (Homo sapiens) (UniProt Q07869). Description: qHTS assay for small molecule agonists of the peroxisome proliferator-activated receptor alpha (PPARalpha) signaling pathway (AID 651778). Also: % of control where 0% means no effect. The settings on record: PathHunter PPARalpha complementation, chemiluminescence, 6 h; stronger effect = higher value. In outline: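 Enzyme-fragment complementation assay in which ligand-bound PPARalpha translocates and forms an active enzyme that generates chemiluminescence. Cells were plated overnight, exposed to compound for 6 hr at 37 C, and then given detection reagent for 60 min at room temperature.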

Assay [11] can be described thus: qHTS for differential inhibitors of proliferation of Plasmodium falciparum line W2 (AID 1883).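 Also: parasites grown with compound for 72 h before lysis and staining.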 Also: potency is read from the fitted curve at half-maximal effect. The settings on record: Potency: Plasmodium falciparum W2 proliferation inhibition.
The nature of assay [12]: Quantitative high throughput screen for delayed death inhibitors of the malarial parasite plastid, 96 hour incubation (AID 488745).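 Also: luciferase-expressing P. falciparum in erythrocytes at 2% hematocrit and 0.1% parasitemia; series mostly up to about 29 µM; % is scaled to controls: 0 for no effect and ±100 for the full control effect; nearly all actives have a fitted effect of over 70% in size.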 In outline:
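Luciferase-expressing P. falciparum, infected RBCs 2% Hct/0.1% parasitemia (final); 96 h cpd exposure, 37 C, 5% CO2; RPMI 1640 + 0.5% Albumax, bicarbonate, gentamycin. Readout: luminescence loss = growth inhibition.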

Assay [13] in a line: Quantitative high throughput screen for delayed death inhibitors of the malarial parasite plastid, 48 hour incubation (AID 488752). Also: % is scaled to controls: 0 for no effect and ±100 for the full control effect; nearly all actives have a fitted effect of over 65% in size. In outline:
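Luciferase-expressing P. falciparum in RBCs, 2% Hct, 0.1% parasitemia final; RPMI 1640 + 0.5% Albumax; 48 h, 37 C, 5% CO2; luminescence readout, signal drop = growth inhibition.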

Assay [14] in a line: NCATS anti-infectives library activity on HEK293 viability as a counter-qHTS vs the C. elegans viability qHTS (AID 1745854). Also: % is scaled to controls: 0 for no effect and ±100 for the full control effect. The gist of the method: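 CellTiter-Glo luminescence, read on a CCD imager, scored viability of HEK293 cells after 24 hr compound exposure at 37C. Library tested in several concentrations, 1:5 steps, up to 41.7 uM; digitonin served as control.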
Assay [15] can be described thus: qHTS for differential inhibitors of proliferation of Plasmodium falciparum line 3D7 (AID 1876).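 Also: parasite growth measured after three days of culture; 0% = vehicle wells and -100% = reference inhibitor wells.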
A short description of assay [16]: qHTS for differential inhibitors of proliferation of Plasmodium falciparum line D10 (AID 1877).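 Also: parasites grown with compound for 72 h before DNA staining; plate controls were vehicle wells for no effect and reference inhibitor wells for full effect.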
Assay [17] can be described thus: qHTS for differential inhibitors of proliferation of Plasmodium falciparum line Dd2 (AID 1882).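 Also: series mostly up to about 29 µM; compound exposure of 72 h on infected erythrocytes; plate controls were DMSO vehicle for no effect and 0.29 µM artemisinin for full effect; nearly all actives have a fitted effect of over 65% in size.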 Conditions: Potency: Plasmodium falciparum Dd2 proliferation inhibition. The gist of the method: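 RBC culture, 0.3% parasitemia / 2.5% Hct final; cpd added by pin tool in DMSO; 72 h, 37 C, 5% CO2; lysis buffer + SYBR Green I, o/n RT dark; FI 485/535; norm. to artemisinin 0.29 uM and DMSO.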

The nature of assay [18]: qHTS for differential inhibitors of proliferation of Plasmodium falciparum line HB3 (AID 1886).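 Also: parasites grown with compound for 72 h before SYBR Green readout; plate controls were vehicle for no effect and reference inhibitor for full effect.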 The settings on record: Potency: Plasmodium falciparum HB3 proliferation inhibition.
Assay [19] has as its target M-phase phosphoprotein 8 (Homo sapiens) (UniProt Q99549). Description: qHTS Validation Assay for Inhibitors for MPP8 Chromodomain Interactions with Methylated Histone Tails (AID 488949). Also: nearly all actives have a fitted effect of over 55% in size. Also: potency is read from the fitted curve at half-maximal effect. In outline: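 MPP8 (50 nM) was preincubated with biotinylated H3(1-18)K9me3 peptide (50 nM) in PBS pH 7.4, 0.01% Tween-20 for 30 min at room temperature, then with compounds for 30 min; binding was detected by AlphaScreen.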

Assay [20] can be described thus: qHTS Assay for Identification of Small Molecule Antagonists for NFkB Signaling Pathway (AID 895; active = well fitted inhibition curve with a large enough effect in the signal ratio, with a control signal flat, not every such curve was filed as active; the % refers to the signal ratio; also: % is scaled to controls: 0 for no effect and ±100 for the full control effect). The gist of the method: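 ME-180 NFkB-bla cells (beta-lactamase under NFkB response element), plated overnight, treated with compound then 10 pM TNF alpha (about EC50) for 5 hrs at 37 C. LiveBLAzer FRET read at 460/530 nm emission, 405 nm excitation.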

Chain of Peroxisome proliferator-activated receptor gamma (Homo sapiens) (P37231 whole entry, looked up): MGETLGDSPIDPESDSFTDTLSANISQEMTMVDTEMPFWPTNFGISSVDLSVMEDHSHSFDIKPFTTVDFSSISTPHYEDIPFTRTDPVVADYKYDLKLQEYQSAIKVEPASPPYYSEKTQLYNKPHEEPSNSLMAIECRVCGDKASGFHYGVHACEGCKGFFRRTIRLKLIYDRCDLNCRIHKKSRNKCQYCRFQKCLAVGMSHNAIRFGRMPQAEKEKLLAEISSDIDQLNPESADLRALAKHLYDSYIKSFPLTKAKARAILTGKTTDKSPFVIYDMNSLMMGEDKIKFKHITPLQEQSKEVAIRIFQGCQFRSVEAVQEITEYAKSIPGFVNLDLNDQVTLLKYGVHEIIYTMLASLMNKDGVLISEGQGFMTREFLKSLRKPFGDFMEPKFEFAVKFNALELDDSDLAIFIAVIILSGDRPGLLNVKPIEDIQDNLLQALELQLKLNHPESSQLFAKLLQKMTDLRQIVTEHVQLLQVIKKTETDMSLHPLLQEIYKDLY
Chain of M-phase phosphoprotein 8 (Homo sapiens) (Q99549 whole entry, looked up): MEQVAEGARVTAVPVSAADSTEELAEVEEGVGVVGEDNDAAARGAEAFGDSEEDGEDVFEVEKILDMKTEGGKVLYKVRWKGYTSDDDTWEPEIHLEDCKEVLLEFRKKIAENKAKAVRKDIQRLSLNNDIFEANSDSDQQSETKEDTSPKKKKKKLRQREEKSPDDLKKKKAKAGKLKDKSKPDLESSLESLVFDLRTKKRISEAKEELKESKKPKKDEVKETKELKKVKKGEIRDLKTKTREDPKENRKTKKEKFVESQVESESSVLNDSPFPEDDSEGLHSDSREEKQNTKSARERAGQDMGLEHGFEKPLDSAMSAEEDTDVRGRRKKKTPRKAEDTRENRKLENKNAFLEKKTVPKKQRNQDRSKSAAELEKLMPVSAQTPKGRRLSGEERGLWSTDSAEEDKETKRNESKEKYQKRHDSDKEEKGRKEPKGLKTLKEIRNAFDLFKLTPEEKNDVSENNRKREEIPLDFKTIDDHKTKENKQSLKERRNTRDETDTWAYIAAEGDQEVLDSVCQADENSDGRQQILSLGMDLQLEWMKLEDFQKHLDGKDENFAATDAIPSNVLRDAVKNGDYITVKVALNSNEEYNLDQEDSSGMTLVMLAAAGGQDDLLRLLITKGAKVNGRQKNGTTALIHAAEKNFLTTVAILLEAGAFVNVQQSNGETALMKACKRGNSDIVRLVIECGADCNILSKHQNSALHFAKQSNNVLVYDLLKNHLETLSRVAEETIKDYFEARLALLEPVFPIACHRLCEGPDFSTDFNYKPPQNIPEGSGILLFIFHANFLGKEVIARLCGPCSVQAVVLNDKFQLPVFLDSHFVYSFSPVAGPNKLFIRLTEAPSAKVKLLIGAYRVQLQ
Chain of Thyroid hormone receptor beta (Homo sapiens) (P10828 whole entry, looked up): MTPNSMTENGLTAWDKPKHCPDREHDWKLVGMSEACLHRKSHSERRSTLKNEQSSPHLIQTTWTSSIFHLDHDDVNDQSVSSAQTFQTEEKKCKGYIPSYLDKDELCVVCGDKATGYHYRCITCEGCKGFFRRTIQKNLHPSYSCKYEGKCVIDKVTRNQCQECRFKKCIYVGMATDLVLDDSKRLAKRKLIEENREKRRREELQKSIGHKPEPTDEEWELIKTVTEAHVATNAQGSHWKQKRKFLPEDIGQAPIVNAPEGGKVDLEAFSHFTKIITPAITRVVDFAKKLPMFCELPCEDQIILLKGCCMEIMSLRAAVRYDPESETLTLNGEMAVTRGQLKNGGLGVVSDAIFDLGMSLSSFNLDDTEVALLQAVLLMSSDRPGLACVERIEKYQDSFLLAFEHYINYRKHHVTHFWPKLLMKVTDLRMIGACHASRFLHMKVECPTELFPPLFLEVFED
Chain of Peroxisome proliferator-activated receptor alpha (Homo sapiens) (Q07869 whole entry, looked up, the tested form may be a part): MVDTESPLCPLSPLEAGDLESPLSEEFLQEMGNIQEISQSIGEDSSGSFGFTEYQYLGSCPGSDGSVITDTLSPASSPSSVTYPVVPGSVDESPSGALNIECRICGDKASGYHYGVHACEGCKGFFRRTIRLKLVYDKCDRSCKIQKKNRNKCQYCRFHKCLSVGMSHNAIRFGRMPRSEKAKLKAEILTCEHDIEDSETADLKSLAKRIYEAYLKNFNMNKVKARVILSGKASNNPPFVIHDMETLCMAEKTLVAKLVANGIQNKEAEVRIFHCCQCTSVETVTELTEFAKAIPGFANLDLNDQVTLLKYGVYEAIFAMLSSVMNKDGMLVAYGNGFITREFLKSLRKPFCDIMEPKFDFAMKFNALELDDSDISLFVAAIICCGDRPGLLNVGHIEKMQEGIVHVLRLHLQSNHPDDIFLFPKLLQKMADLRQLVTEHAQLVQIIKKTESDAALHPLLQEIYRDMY
Chain of Retinoic acid receptor RXR-alpha (Homo sapiens) (P19793 whole entry, looked up): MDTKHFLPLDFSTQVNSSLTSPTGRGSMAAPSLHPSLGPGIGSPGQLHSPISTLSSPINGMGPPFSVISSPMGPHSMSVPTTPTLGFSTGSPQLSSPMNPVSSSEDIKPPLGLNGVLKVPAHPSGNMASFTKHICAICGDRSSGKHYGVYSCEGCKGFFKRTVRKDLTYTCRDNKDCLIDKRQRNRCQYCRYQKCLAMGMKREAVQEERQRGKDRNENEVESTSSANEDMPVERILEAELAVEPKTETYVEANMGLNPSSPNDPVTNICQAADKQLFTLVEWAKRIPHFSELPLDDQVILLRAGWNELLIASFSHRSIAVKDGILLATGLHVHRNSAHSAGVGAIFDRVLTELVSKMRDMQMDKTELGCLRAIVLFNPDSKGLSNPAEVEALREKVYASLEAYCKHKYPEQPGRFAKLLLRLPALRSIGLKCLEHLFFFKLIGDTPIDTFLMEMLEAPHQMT
Chain of Luciferin 4-monooxygenase (Photinus pyralis) (P08659 whole entry, looked up): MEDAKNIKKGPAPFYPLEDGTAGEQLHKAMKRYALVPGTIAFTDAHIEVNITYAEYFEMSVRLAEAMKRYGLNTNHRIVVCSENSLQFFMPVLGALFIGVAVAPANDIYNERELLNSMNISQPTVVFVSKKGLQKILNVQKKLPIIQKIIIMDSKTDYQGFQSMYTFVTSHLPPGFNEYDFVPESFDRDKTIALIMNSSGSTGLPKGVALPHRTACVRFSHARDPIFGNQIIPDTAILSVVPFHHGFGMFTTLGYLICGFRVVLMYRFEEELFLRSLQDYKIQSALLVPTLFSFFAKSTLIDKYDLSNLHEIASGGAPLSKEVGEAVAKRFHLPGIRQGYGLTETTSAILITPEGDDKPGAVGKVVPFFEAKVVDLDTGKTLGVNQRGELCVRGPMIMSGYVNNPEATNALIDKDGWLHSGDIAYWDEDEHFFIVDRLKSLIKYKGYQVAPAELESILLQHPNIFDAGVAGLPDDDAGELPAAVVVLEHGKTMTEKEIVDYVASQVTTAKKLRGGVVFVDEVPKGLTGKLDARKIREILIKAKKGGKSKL

For the compound `N#CC(=C(/N)Sc1ccccc1N)/C(C#N)=C(/N)Sc1ccccc1N`, in [1], the Potency was 14.6 µM (active).

For the compound `CCOC(=O)C(CCc1ccccc1)NC1CCc2ccccc2N(CC(=O)O)C1=O` (stereo not given), the Potency entry in assay [2] is “inactive”.

`Cc1ccc(-c2nn(C(C)(C)C)c3ncnc(N)c23)cc1`: the Potency in [1] is 11.6 µM (active).

For the compound `CC(C)=CCC/C(C)=C/CC/C(C)=C/CO`, the result in assay [3], in [4] and in assay [5] was inactive. Moreover, the max response in assay [6] was -7.11%; in assay [7], 5.64% (inactive); in [10] it was 2.41% (inactive). Besides, the activation in [8] is 1.11% (inactive); in [9], 1.51% (inactive).

In the case of `COc1ccc2c(c1)c(CC(=O)N1CCOCC1)c(C)n2C(=O)c1ccc(Cl)cc1`, the Potency in [11] is 12.6 µM (active). For the same compound, the Potency result in assay [12] and in [13] was “inactive” throughout.

For `CC(=O)[C@H]1[C@H](C#N)C[C@H]2[C@@H]3CC=C4C[C@@H](O)CC[C@]4(C)[C@H]3CC[C@@]21C`, the compound was called inactive in [3], in assay [4] and in assay [5]. Besides, the max response in [6] was 9.02%; in [7], -3.98% (inactive); in assay [10], -0.257% (inactive) and 0.0087% (inactive). In addition, the activation in assay [8] is 0.753% (inactive) and -1.56% (inactive); in assay [9] it was -1.23% (inactive) and 0.356% (inactive).

Consider `O=C1CCc2c(ccc3ccccc23)O1`, for which the compound was called inactive in [14].

Consider `C[N+](C)(C)CCC(=O)c1cccc2ccccc12`, for which the Potency result in [15], in [16], in assay [17], in [11] and in [18] was “inactive” each time. In addition, the Potency in assay [19] is 10 µM (active).

Consider `N#CC(=C(/N)Sc1ccccc1N)/C(C#N)=C(\N)Sc1ccccc1N`, for which, in assay [14], the result was inactive.

In the case of `OCc1cc([C@@H](O)CNCCCCCCOCCCCc2ccccc2)ccc1O`, the Potency entry in [2] was “inactive”.

As to `COc1ccccc1NC(=O)Nc1nc(-c2cccnc2)nc2ccccc12`, the Potency result in assay [15], in assay [16], in [17], in [18], in assay [12] and in assay [13] was “inactive” throughout. In addition, in [19], the Potency result was “inactive”.

For `NCCNS(=O)(=O)c1cccc2cnccc12`, the Potency result in [15], in assay [16], in assay [17], in assay [18], in assay [12] and in [13] was “inactive” each time. Besides, in assay [19], the Potency entry is “inactive”. The Potency in [11] is 11.2 µM (active).

As for `OCCOCCN1CCN(Cc2cccc(Oc3ccccc3)c2)CC1`, the compound was called inactive in [14].

Consider `C[C@@H]1CCN=C(N)S1`, for which the Potency result in assay [20] is “inactive”.

On to `Cc1cccc([C@@H]2CN(C)CCc3c2cc(O)c(O)c3Cl)c1`, for which the Potency result in assay [20] was “inactive”.

Regarding `Fc1cccc(/C=N\N=C/c2cccc(F)c2)c1`, the Potency entry in assay [20] is “inactive”.

The record behind these values is PubChem BioAssay (NCATS).
